Experimental findings from PubChem BioAssay (NCATS) are described below.

Where “and” joins values, the source holds several entries; their conditions need not be identical. Equal values may be shown once. A number with no mark means an inactive call. Records with an inconclusive call do not appear. Calls of active or inactive are those of the source. The call rests on the fitted dose curve; in most records, active means well fitted curve in the direction sought with a large enough effect; inconclusive means small, poorly fitted or top-dose-only effect, or another doubt; inactive means no such curve, though single readings can be large; an effect the other way counts as inactive or inconclusive. Where a SMILES comes first, the peptide text is derived from it. [ ]: non-standard residue; d: D form. ξ: configuration not given here. ξLac(3-iPr) = CC(C)CC(O)C(=O)O; NMeV = CN[CH](C(=O)O)C(C)C; βAla = NCCC(=O)O

Assay [1] is described as follows: Primary qHTS for inhibitors of nuclear receptor binding SET domain protein 2 (NSD2) in an RCH-ACV wild type WT cells (2C) (AID 1645877). Further: nearly all actives have a fitted effect of over 70% in size. Further: potency means the concentration at half of the fitted maximal effect. On the technique in general: In qHTS, concentration-response curves come from the screen itself.
For assay [2], the target named is Glutathione peroxidase 1 (Homo sapiens) (UniProt P07203). Briefly: Primary qHTS Assay for Inhibitors of Recombinant Selenoprotein Glutathione Peroxidase 1 (GPX1) (AID 1845191). Further: nearly all actives have a fitted effect of over 65% in size. On activity, negative = inhibition: on the % scale 0 is the no-effect control and ±100 the full control effect. The gist of the method: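 GR-coupled readout: NADPH consumption tracked by fluorescence, ex 340/em 450 nm, at t=0 and after 15 min at RT. Final mix 10 nM GPX1, 1 mM GSH, 0.5 mM CHP, 0.5 mM NADPH, 100 nM GR, 0.01% BSA, following 30 min enzyme–compound preincubation.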

The target in assay [3] is Phospholipid hydroperoxide glutathione peroxidase GPX4 (Homo sapiens) (UniProt P36969). Description: Primary qHTS Assay for Inhibitors of Recombinant Selenoprotein Glutathione Peroxidase 4 (GPX4) (AID 1845192). Further: nearly all actives have a fitted effect of over 65% in size. The gist of the method:
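Steps: GPX4 plus compound, 30 min RT; add GR/GSH/NADPH master mix; start with cumene hydroperoxide; read 340/450 nm fluorescence at 0 and 15 min. Finals were 200 nM GPX4, 1 mM GSH, 0.5 mM CHP, 0.5 mM NADPH, 100 nM GR.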

The target in assay [4] is Luciferin 4-monooxygenase (Photinus pyralis) (UniProt P08659). Briefly: Primary firefly luciferase (FLuc) qHTS assay for identification of artifact compounds. (AID 1845220). Further: nearly all actives have a fitted effect of over 60% in size. The gist of the method: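 Titrated compounds were incubated 15 min at RT, protected from light, with luciferin and ATP at 10 uM; reaction started with 10 nM FLuc, luminescence imaged at 5 min, and concentration-response fitted by Hill equation.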

Assay [5] can be described thus: Primary fluorescence-based thiol-reactive (MSTI) qHTS assay for identification of artifact compounds. (AID 1845221). Further: nearly all actives have a fitted effect of over 65% in size. Further: potency means the concentration at half of the fitted maximal effect.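 On activity change, negative = thiol reactive: series mostly up to about 54 µM; thiol-reactive compounds lower the probe fluorescence signal.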 The gist of the method:
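Curve-fitted percent inhibition (4-parameter Hill) derived from fluorescence, Ex 525/Em 598 nm, scaled with Acetyl-MSTI and MSTI; 1 h incubation at room temperature.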

For assay [6], the system named is Nanoluciferase (engineered Oplophorus gracilirostris luciferase). Briefly: Primary Nanoluciferase (NLuc) qHTS assay for identification of artifact compounds. (AID 1845222).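 Further: NLuc secreted into diluted conditioned medium of S16 cells; series mostly up to about 54 µM; 0% = DMSO and -100% = no enzyme.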 The gist of the method: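 qHTS format, against NLuc in S16 cell-conditioned medium. Nano-Glo substrate 1:100 was added after 15 min at room temperature. Luminescence was taken after a further 5 min.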

The nature of assay [7]: Primary redox qHTS assay for identification of artifact compounds. (AID 1845223).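 Further: 0% = DMSO and 100% = reference compound.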 Put shortly: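 Redox-cycling detection via DTT (250 uM final) oxidation coupled to Amplex Red (25 uM)/HRP (250 mU/mL) in HBSS. 15 min preincubation plus 30 min after DTT, room temperature. Ex/Em 525/598 nm; 4-parameter Hill fit against DMSO and 10 uM DA3003.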

Chain of Phospholipid hydroperoxide glutathione peroxidase GPX4 (Homo sapiens) (P36969 whole entry, looked up): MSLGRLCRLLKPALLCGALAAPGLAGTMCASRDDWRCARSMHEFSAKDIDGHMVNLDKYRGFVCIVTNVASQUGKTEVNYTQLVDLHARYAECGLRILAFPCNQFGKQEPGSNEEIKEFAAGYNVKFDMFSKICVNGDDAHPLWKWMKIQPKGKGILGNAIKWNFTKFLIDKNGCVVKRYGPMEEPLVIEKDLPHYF
Chain of Glutathione peroxidase 1 (Homo sapiens) (P07203 whole entry, looked up): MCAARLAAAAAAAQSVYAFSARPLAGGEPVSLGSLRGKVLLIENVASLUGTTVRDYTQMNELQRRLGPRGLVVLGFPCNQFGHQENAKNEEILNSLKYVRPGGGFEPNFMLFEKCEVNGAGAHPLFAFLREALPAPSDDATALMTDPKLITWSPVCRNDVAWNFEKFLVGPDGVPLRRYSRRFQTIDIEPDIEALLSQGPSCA

For `C=C1CC2C(C)(CCC(=O)O)C(C(C)(C)O)CCC2(C)C2C(=O)OC(C)(C(=O)OC)C(=O)C12C` (stereo unspecified), the Potency result in assay [1], in assay [2], in assay [3], in assay [4], in assay [5] and in assay [6] was “inactive” throughout. For the same molecule, the Potency entry in assay [7] was “inactive”.
Take `CNC12CC3C[C@@](C)(C1)C[C@](C)(C3)C2`: the Potency entry in assay [1], in assay [2], in assay [3], in assay [4], in assay [5] and in assay [6] was “inactive” each time. In addition, the Potency entry in assay [7] is “inactive”.
On to `COc1ccc(CCC(=O)c2c(O)cc(O)cc2O[C@@H]2O[C@H](CO)[C@@H](O)[C@H](O)[C@H]2O)cc1`, for which the Potency was 8.93 µM (active) in assay [1] and 10.3 µM (active) in assay [5]. Further, the Potency entry in assay [2], in assay [3], in assay [4], in assay [6] and in assay [7] was “inactive” each time.
With `Cc1c(C(=O)N2CCOc3ccc(-c4ccc(N)nc4)cc3C2)ccc(S(C)(=O)=O)c1F`, the Potency in assay [1] is 1.83 µM (active) and 3.32 µM (active). Besides, the Potency entry in assay [2], in assay [3], in assay [4], in assay [5], in assay [6] and in assay [7] was “inactive” in each case.
Regarding `C=C(C)C1CCC2(C(=O)O[C@@H]3O[C@H](CO[C@@H]4O[C@H](CO)[C@@H](O)[C@H](O)[C@H]4O)[C@@H](O)[C@H](O[C@@H]4O[C@@H](C)[C@H](O)[C@@H](O)[C@H]4O)[C@H]3O)CCC3(C(=O)O)C(CCC4C5(C)CCC(O)C(C)(C)C5CCC43C)C12` (stereo partly specified), the values for the outcome in assay [1] and in assay [4] were “inactive [at 9.23 µM]” and “inactive [at 11.6 µM]”, respectively. Further, the Potency entry in assay [2] and in assay [3] was “inactive” in each case. The activity change, negative = thiol reactive in assay [5] is 301% [at 11.5 µM]. Further, the activity, negative = inhibition in assay [6] was 0% [at 11.6 µM]. For the same molecule, the redox activity (% of DA3003) in assay [7] was 10.3% [at 11.5 µM].
In the case of `CC(C)CC1OC(=O)C2CCCN2C(=O)CCNC(=O)C(Cc2ccccc2)NC(=O)C(C(C)C)N(C)C(=O)C(C(C)C)N(C)C1=O` (stereo unspecified) (cyclo([ξLac(3-iPr)][NMeV][NMeV]F[βAla]P); configuration not given here), the Potency result in assay [1], in assay [2], in assay [3], in assay [4], in assay [5] and in assay [6] was “inactive” throughout. Moreover, the Potency entry in assay [7] was “inactive”.
`CC(C)C(=O)OC[C@H]1O[C@H](O[C@H]2O[C@H](CO)[C@@H](O)[C@H](O)[C@H]2O)[C@H](O)[C@@H](O)[C@@H]1O`: the Potency entry in assay [1], in assay [2], in assay [3], in assay [4], in assay [5] and in assay [6] was “inactive” each time. Also, the Potency result in assay [7] was “inactive”.
With `O=C1NC(Cc2c[nH]c3ccccc23)C(=O)NC1Cc1cnc[nH]1` (stereo unspecified), the Potency entry in assay [1], in assay [2], in assay [3], in assay [4], in assay [5] and in assay [6] was “inactive” in each case. For the same molecule, the Potency result in assay [7] is “inactive”.
For `NC(=O)[C@H](O[C@@H]1O[C@H](CO)[C@@H](O)[C@H](O)[C@H]1O)c1ccccc1`, the Potency result in assay [1], in assay [2], in assay [3], in assay [4], in assay [6] and in assay [7] was “inactive” each time. The Potency in assay [5] was 16.5 µM (active).
Turning to `CC1=C(CO)C(=O)O[C@@H]([C@@H](C)[C@H]2CC[C@H]3[C@@H]4C[C@H]5O[C@]56[C@@H](O)C=CC(=O)[C@]6(C)[C@H]4CC[C@]23C)C1`, the Potency in assay [1] is 709 nM (active) and 263 nM (active). The Potency entry in assay [2], in assay [3], in assay [4], in assay [5], in assay [6] and in assay [7] was “inactive” throughout.
`C/C(=C\C=C\C(C)C1CCC2(C)C3CCC4C(C)(C)C(=O)CCC45CC35CCC12C)C(=O)O` (stereo unspecified): the Potency result in assay [1], in assay [2], in assay [3], in assay [4], in assay [5] and in assay [6] was “inactive” each time. Moreover, in assay [7], the Potency entry is “inactive”.
In the case of `CC(=O)O[C@]1(C(C)=O)CC[C@H]2[C@@H]3C[C@H](C)C4=CC(=O)C=C[C@]4(C)[C@@]3(F)[C@@H](O)C[C@@]21C`, the Potency in assay [1] was 0.0129 µM (active). For the same molecule, the Potency entry in assay [2], in assay [3], in assay [4], in assay [5], in assay [6] and in assay [7] was “inactive” throughout.
For `OC[C@H]1O[C@@H](OC(CCCCc2ccc(O)cc2)CCc2ccc(O)cc2)[C@H](O)[C@@H](O)[C@@H]1O` (stereo partly specified), the Potency entry in assay [1], in assay [2], in assay [3], in assay [4], in assay [5] and in assay [6] was “inactive” in each case. Besides, the Potency entry in assay [7] is “inactive”.
Regarding `C[C@H](NC(c1cccc2[nH]c(=O)c(=O)[nH]c12)P(=O)(O)O)c1ccc(Br)cc1` (stereo partly specified), the Potency result in assay [1], in assay [2], in assay [3], in assay [4], in assay [5] and in assay [6] was “inactive” each time. Moreover, the Potency result in assay [7] was “inactive”.
On to `COc1ccc([C@H]2CNC(=O)C2)cc1OC1CCCC1`, for which the Potency entry in assay [1], in assay [2], in assay [3], in assay [4], in assay [5] and in assay [6] was “inactive” in each case. Also, in assay [7], the Potency entry was “inactive”.
With `C[C@@H]1C[C@@H]([C@@H](O)C(C)(C)O)O[C@H]2C[C@@]3(C)C(=C12)C[C@H](O)[C@H]1[C@@]2(C)CCC(=O)C(C)(C)C2CC[C@@]13C` (stereo partly specified), the Potency result in assay [1], in assay [2], in assay [3], in assay [4], in assay [5] and in assay [6] was “inactive” throughout. The Potency result in assay [7] is “inactive”.
As for `CC(C)(O)C1CCC(C)(C2CCC3(C)C4CCC5C(C)(C(=O)OC6OC(CO)C(O)C(O)C6O)C(O)CC(O)C56CC46CCC23C)O1` (stereo unspecified), the Potency entry in assay [1], in assay [2], in assay [3], in assay [4], in assay [5] and in assay [6] was “inactive” throughout. The Potency result in assay [7] is “inactive”.
In the case of `CC1(C)CC2C(O)c3cocc3CC(C)(O)C2C1` (stereo unspecified), the Potency result in assay [1], in assay [2], in assay [3], in assay [4], in assay [5] and in assay [6] was “inactive” in each case. Also, the Potency result in assay [7] was “inactive”.
